Only some compounds are listed: those with a hit (about 4.2% of all), similar ones and a draw of the others.
GDH-TPI counter – counter-screen for M. tuberculosis FBA inhibitors: GDH-TPI coupled enzymes | GDH-TPI coupled enzyme counterscreen, NADH absorbance | inhibition, % at 4.8 µM | 1.2% of 360,000 active | AID 588335;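 also: 0% = DMSO wells and 100% = wells lacking the enzyme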
Mtb FBA inh – inhibits M. tuberculosis FBA enzyme | P9WQA3 | purified M. tuberculosis FBA, fluorescence read-out | inhibition, % at 1 µM | 2.3% of 360,000 active | AID 588726; in the data active = inhibition above about 27%;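 also: 0% = vehicle and 100% = reference inhibitor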
Mtb betalactam – beta-lactam sensitization of Mtb H37Rv; M. tuberculosis H37Rv growth with meropenem, percent inhibition; inhibition, % at 25 µM; 0.27% of 330,000 active; AID 434955; call rule not given here;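 also: growth measured after seven days incubation then overnight dye step; 0% = bacteria only wells and 100% = bacteria with antibiotic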
RecA intein inh – Mtb RecA intein splicing inhibition | P9WHJ3 | cell-free RecA intein splicing, fluorescence | inhibition, % (no concentration beside the values) | 0.75% of 290,000 active; in the data active = inhibition above about 30%; inconclusive = no clear call, values can overlap the other calls;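 also: 0% = vehicle wells and 100% = reference inhibitor control wells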
Target sequence (P9WHJ3 whole entry, looked up): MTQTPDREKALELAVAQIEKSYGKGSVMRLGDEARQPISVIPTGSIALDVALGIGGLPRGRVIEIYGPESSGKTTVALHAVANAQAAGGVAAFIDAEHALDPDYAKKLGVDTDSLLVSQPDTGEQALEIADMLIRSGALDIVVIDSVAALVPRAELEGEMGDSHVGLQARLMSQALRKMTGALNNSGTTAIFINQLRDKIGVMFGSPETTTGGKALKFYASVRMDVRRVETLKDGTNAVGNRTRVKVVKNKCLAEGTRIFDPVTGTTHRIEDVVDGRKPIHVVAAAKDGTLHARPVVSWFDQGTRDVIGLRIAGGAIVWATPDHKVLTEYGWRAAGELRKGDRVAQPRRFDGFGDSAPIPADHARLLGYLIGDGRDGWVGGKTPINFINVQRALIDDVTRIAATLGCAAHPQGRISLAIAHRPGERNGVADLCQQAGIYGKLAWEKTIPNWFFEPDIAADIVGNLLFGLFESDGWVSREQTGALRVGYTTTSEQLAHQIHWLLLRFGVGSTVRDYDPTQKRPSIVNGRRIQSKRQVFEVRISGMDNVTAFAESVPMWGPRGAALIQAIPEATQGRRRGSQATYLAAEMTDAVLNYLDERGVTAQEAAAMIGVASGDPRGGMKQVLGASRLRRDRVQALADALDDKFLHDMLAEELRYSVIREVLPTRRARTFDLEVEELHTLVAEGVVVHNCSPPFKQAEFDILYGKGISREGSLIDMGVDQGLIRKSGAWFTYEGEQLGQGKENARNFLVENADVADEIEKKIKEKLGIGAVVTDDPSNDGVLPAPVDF
CCHF vOTU inh – CCHFV vOTU protease inhibition. 0.55% of 370,000 active. inhibition, % at 11.5 µM. Pep-AMC fluorescence; also: 0% = vehicle wells with enzyme and 100% = no enzyme wells
Active calls of the source: *; i = inactive; u = inconclusive; x = not tested or not shown; + = active, no number. Rule as the data show it, unless noted: active = inhibition above about 30%; inactive = the rest.

SMILES | GDH-TPI counter | Mtb FBA inh | Mtb betalactam | RecA intein inh | CCHF vOTU inh
Cc1ccc(-c2cn3cccnc3n2)cc1NC(=O)c1c(-c2ccccc2Cl)noc1C | 16 | + | 10 | 0 | -283
Cc1cccc(-c2cccc3c4c([nH]c23)[C@@H]2C[C@H](N(C)C(=S)NCCc3ccccc3)[C@H]([C@H](C)O)CN2CC4)c1 | x | x | x | x | 4
Cc1nn(C)c(Cl)c1CN1CCN(CC(C)C)C(CCO)C1 (configuration not stated) | 11 | 1 | 0 | 1 | -1
O=C(CCc1ccccc1)Nc1ccc(N2CCOCC2)cc1 | 9 | 3 | 6 | 0 | -8
O=C(NCc1ccccc1)[C@H]1CCCN1C(=O)[C@H]1CCCN1C(=O)c1cccc(Cl)c1 | x | x | x | x | -12
CCOC(=O)c1c[nH]c2ccc3ccccc3c2c1=O | 9 | -5 | 58 | -6 | -4
CC(=O)Nc1ccc(NC(=O)CSc2nnc(-c3cccs3)o2)cc1 | x | x | x | x | 3
Cc1ccc(NC(=O)CC2S/C(=N/N=C/c3c[nH]c4ccccc34)NC2=O)cc1 (configuration not stated) | 39* | -2 | 2 | 0 | -7
C=CCc1c(C)nc(C)nc1N/N=C/c1ccc(N(C)C)cc1 | 50* | 13 | 55 | -10 | 24
COc1ccc(/C=N/NC(=O)c2nc(-c3ccccc3)cc(-c3ccccc3)n2)cc1 | 32* | 1 | 56 | 2 | 14
O=C(Cc1ccccc1)NC1CCCCN(Cc2cccc(Cl)c2)C1=O (configuration not stated) | x | x | x | x | 9
CCCc1nc([N+](=O)[O-])c(S(=O)(=O)c2ccccc2)n1CC(C)C | 4 | -5 | 5 | 9 | 6
O=C(O)c1cc(-c2cccs2)nc2cc3c(cc12)OCCO3 | 9 | + | 5 | -11 | -252
COC(=O)c1ccc(COc2ccc(/C=N/Nc3cccc(C(=O)O)c3)cc2)cc1 | 8 | 2 | 63 | 6 | 23
COc1cc(/C=C/C(=O)N2CCC=CC2=O)cc(OC)c1OC | 35* | 3 | 61 | x | 5
NC(=O)N/N=C/c1cccc(OCc2ccc(F)cc2)c1 | 2 | 0 | 1 | 0 | 5
Nc1[nH]c(N=NC(=O)c2ccc(F)cc2)c2ccccc12 | 33* | -2 | -1 | -3 | -2
COc1ccc(C2=NN(C(=O)CCC(=O)O)C(c3cccs3)C2)cc1 (configuration not stated) | 5 | 7 | 0 | -1 | -2
CC(COc1cccc([N+](=O)[O-])c1)CN1CCC(C(O)(c2ccccc2)c2ccccc2)CC1 (configuration not stated) | x | x | x | x | 8
Cc1ccccc1-c1nnc(NC(=O)c2ccc(N3C(=O)CCC3=O)cc2)s1 | 33* | 4 | 6 | -3 | -1
Cc1cccn2c(=O)c(/C=C(\C#N)C(=O)NC3CCS(=O)(=O)C3)c(N3CC(C)OC(C)C3)nc12 (configuration not stated) | 7 | 120* | -12 | -97 | -53
Cc1nn(C)cc1/C=C/C(=O)c1ccccc1 | 36* | 0 | x | 6 | -2
Cc1c(NC(=S)NC(=O)c2ccc(-c3ccc(Cl)cc3)o2)cccc1C(=O)O | 32* | 1 | -9 | -1 | -13
O=[N+]([O-])c1cc(-c2ccc(/C=N/c3nc4ccccn4c3-c3ccco3)o2)ccc1Cl | 37* | -1 | 10 | -4 | 18
CCOc1c2ccc(C(=O)NCc3ccccc3OC)cc2nn1CC | -1 | 47* | 12 | -1 | -39
SMILES | GDH-TPI counter | Mtb FBA inh | Mtb betalactam | RecA intein inh | CCHF vOTU inh
O=C(O)c1c2cc(Br)ccc2nc2[nH]c(=O)[nH]c(=O)c12 | 11 | 9 | x | x | 7
CCCC(=O)Nc1ccc(-c2cn3cccnc3n2)cc1 | 18 | + | -7 | -2 | -400
O=C(O)c1ccc(N2C(=O)c3cccc4cccc(c34)C2=O)cc1 | 38* | 11 | -1 | -2 | -8
CN(C)CCNC(=O)c1cc2c(s1)-c1ccccc1OC2 | 32* | + | 3 | -37 | -285
O=S(=O)(Nc1nc2ccccc2nc1NCc1ccco1)c1ccc(F)cc1 | 34* | 12 | -4 | 1 | 27
COCCn1c(=NC(=O)CSC(C)=O)sc2cc(OC)ccc21 | 15 | -1 | -5 | 12 | 20
C[C@@H]1/C=C/CC(=O)N[C@H](c2ccccc2)[C@H](C)/C=C/CC(=O)N[C@@H]1c1ccccc1 | x | x | x | x | 0
COc1cc(/C=N/NC(=O)c2cnn3c(C)cc(-c4ccccc4)nc23)ccc1O | 37* | -2 | 1 | -5 | 19
COc1ccccc1C(=O)N1CCN(C(=O)[C@@H](Cc2ccccc2)NC(=O)[C@H]2O[C@@H](n3cnc(C(N)=O)n3)[C@H](O)[C@@H]2O)CC1 | x | x | x | x | 1
Cc1ccsc1/C=N/N=C/c1sccc1C | 33* | 0 | -6 | -2 | -1
O=C(Nc1nc2ccc(S(=O)(=O)N3CCCC3)cc2s1)c1ccco1 | 39* | 20 | 1 | 0 | 21
Cc1cccc(/C=C/c2onc(C)c2S(=O)(=O)N2CCC(C(=O)NC(C)(C)C)CC2)c1 | -2 | 5 | u | 1 | 2
COc1ccc(NC(=S)Nc2cccc3cnccc23)cc1 | 6 | -4 | 2 | 4 | 3
COc1ccc(/C=C2\SC(=O)N(CC(=O)N(C)C3CCS(=O)(=O)C3)C2=O)cc1 (configuration not stated) | 34* | 4 | 10 | 2 | -3
Cc1n[nH]c(=O)c2c(NC(=O)CSc3nn(-c4ccccc4)c(=S)s3)oc(C)c12 | 20 | 3 | -10 | 0 | 9
COC(=O)c1c(-c2ccccc2)csc1N | 3 | 3 | 3 | 7 | 0
Cc1ccc(S(=O)(=O)Nc2cc(C(=O)O)ccc2N2CCC(C)CC2)cc1C | x | x | x | x | 13
COC(=O)C1=CN(Cc2ccc(OC)c(OC)c2)C=C(C(=O)OC)C1c1cccc(OC)c1OC | 11 | 140* | -1 | 0 | -173
COc1ccccc1C(=O)N(Cc1ccccn1)CC1CCCO1 (configuration not stated) | x | x | x | x | -4
CCCn1c(=N)c(S(=O)(=O)c2ccc(F)cc2)cc2c(=O)n3ccccc3nc21 | 5 | 23 | -1 | -37 | -7
Nc1c(S(=O)(=O)c2ccccc2)c2nc3ccccc3nc2n1Cc1ccco1 | 46* | 101* | 5 | -5 | -155
CCN(CC)c1ccc(/C=N/NC(=O)Cc2cccs2)c(O)c1 | 38* | 0 | -3 | 1 | 10
N#Cc1c(C(F)(F)F)cc(-c2cccc(Cl)c2)[nH]c1=O | 3 | 156* | -12 | -35 | -229
COC(=O)/C(=C1/Oc2cc(C)oc(=O)c2S1)C(F)(F)F | 9 | -2 | 99 | 44* | -13
CC(=O)Cc1nsc(NC(=O)c2ccc(-c3cccc(Cl)c3)o2)n1 | 61* | 4 | 2 | 8 | 4
O=C(COC(=O)c1ccco1)Nc1ccc2c(c1)OCO2 | -4 | -1 | -3 | 0 | 4
COc1ccc2c(ccc[n+]2CC(=O)c2ccccc2)c1 | 13 | 26 | -4 | 2 | -8
